In PubChem BioAssay (NCATS):

Assay: Cell Proliferation Assay against the TMD8 Cell Line (AID 651645);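 also: cells exposed to compound for 48 h before reading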
Conditions: TMD8 DLBCL cell line proliferation/viability; at 46.1 µM (top of the series)
In short: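 Cell viability of the ABC DLBCL line TMD8 is measured by CellTiter-Glo luminescence following a 48-hour incubation with compound. Percent activity uses DMSO as 100% and 9.2 uM bortezomib (final) as 0%.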

SMILES | viability (% of control)
CCC=CC[C@H]1C(=O)CC[C@@H]1CC(=O)OC | 114%
CN(C)CCN(C)C(=O)c1ccc(NC(=O)Nc2ccc(-c3nc(N4CCOCC4)c4ccn(CC(F)(F)F)c4n3)cc2)cc1 | 0.807%
Cn1cc(-c2ccc3nnc(Sc4ccc5ncccc5c4)n3n2)cn1 | 74.4%
O=C1C(CCC(O)c2ccc(F)cc2)C(c2ccc(O)cc2)N1c1ccc(F)cc1 (stereo not drawn) | 87.2%
CCC(=O)N1CCN(c2ccc(-n3c(=O)ccc4cnc5ccc(-c6cnc7ccccc7c6)cc5c43)cc2C(F)(F)F)CC1 | 3.32%
CC(C)C[C@@H](C(=O)N[C@H](C(=O)OC1CCCC1)c1ccccc1)[C@H](O)C(=O)NO | 4.45%
CCCCCCCCCCCCCC(=O)N[C@H](CO)[C@H](O)c1ccc([N+](=O)[O-])cc1 | 4.37%
O=C(O)c1ccc(O)c2ncc(N3CCOCC3)cc12 | 77.1%
CC(O)=C(C#N)C(=O)Nc1ccc(C(F)(F)F)cc1 | 43.6%
NC(=O)c1ccc(N(C(N)=O)c2c(F)cccc2F)nc1-c1ccc(F)cc1F | 81.2%
COc1cc2c(cc1OC)CC(=O)N(CCCN(C)C[C@H]1Cc3cc(OC)c(OC)cc31)CC2 | 108%
COc1nc(C)cnc1NS(=O)(=O)c1cccnc1-c1ccc(-c2nnco2)cc1 | 116%
CCCCOCCOc1nc(-c2ccc(C(=O)O)c(F)c2)sc1C | 98.4%
Cc1ccc(NC(=O)c2ccc(CN3CCN(C)CC3)cc2)cc1Nc1nc(-c2cccnc2)cs1 | 8.7%
COc1c(C)cnc(Cn2cnc3c(Cl)nc(N)nc32)c1C | 13.8%
Cc1nn(Cc2ccccc2Cl)c(C)c1CN(C)CC(O)COc1ccc(Cl)cc1 (stereo not drawn) | 9.51%
CN1C(=O)C(Cc2c[nH]c3ccccc23)NC1=S (stereo not drawn) | 80.6%
O=C(Nc1cccc(Cl)c1)Nc1ncc(CCNc2ncnc3ccsc23)s1 | 1.73%
CCCCn1c(=O)n(Cc2ccccc2F)c(=O)c2[nH]c(Cc3ccc(NC(C)=O)cc3)nc21 | 5.19%
COC(=O)Nc1ccc(-c2nc(N3CCOCC3)c3cnn(C4CCN(C(=O)OC)CC4)c3n2)cc1 | 32.2%
Cc1cccc(Nc2nc(N[C@@H]3CCCC[C@H]3N)ncc2C(N)=O)c1 | 2.81%
CNC(=O)c1cc(Oc2ccc(NC(=O)Nc3ccc(Cl)c(C(F)(F)F)c3)c(F)c2)ccn1 | 3.02%
OCCn1cc(-c2ccc3c(c2)CCC3=NO)c(-c2ccncc2)n1 | 80.7%
